Assay results as given in PubChem BioAssay (NCATS).
Records with an inconclusive call do not appear. Entries that show only a call come without a potency. The source made the active and inactive calls. Unless noted, calls follow the shape of the dose curve; as a rule, active = well fitted curve in the direction sought with a large enough effect; inconclusive = small, poorly fitted or top-dose-only effect, or another doubt; inactive = no such curve, though single readings can be large; an effect the other way counts as inactive or inconclusive.

Columns and labels:
[1] = Primary qHTS for inhibitors of La Crosse Virus (LACV) - induced cell death in SH-SY5Y cells (AID 1508616);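 also: top concentration of the series differs between compounds; higher means more rescue of cells from virus-induced death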
Outline: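 Screening measures cell viability in LACV-infected SH-SY5Y cultures. Compound was added before virus (0.01 MOI), and ATP was detected by luminescence 6 days later.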

[2] = biological target: Calcium and integrin-binding protein 1 (Homo sapiens) (UniProt Q99828); assay: Primary qHTS for Identification of Calcium Integrin Binding Protein 1 (CIB1) Competitor (AID 1508620);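 also: GST tagged CIB1 binding a fluorescein labelled alphaIIb integrin peptide tracer; top concentration of the series differs between compounds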
Outline: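 Fluorescence polarization competition: CIB1-GST (1 uM final) preincubated with compound 15 min at room temperature, then FITC-labeled alphaIIb peptide (100 nM final) added for another 15 min. Polarization read at Ex 480/Em 540.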

[3] = Primary qHTS for small molecule stabilizers of the endoplasmic reticulum resident proteome: Secreted ER Calcium Modulated Protein (SERCaMP) assay (AID 1508630)
Outline: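 The SH-SY5Y reporter protocol was run at 3 concentrations up to 38.3 uM (primary) or 11 concentrations (follow-up): 16 h compound, 100 nM thapsigargin for 4 h, then extracellular luciferase luminescence.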

[4] = A High-Content qHTS Against Drug Library for the Identification of Small Molecules that Inhibit DYT1 Early Onset Primary Dystonia-Associated Cell Pathology (AID 1645839; calls by dose curve)
Outline: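 Induced EGFP-delE TorsinA cells are imaged after 48 h of compound treatment. Punctate fusion-protein distribution gives the %pathology value, while nuclei counts flag toxicity. Wild-type EGFP-hTOR1A cells define the normal pattern.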

[5] = biological target: Cytochrome P450 2D6 (Homo sapiens) (UniProt P10635); assay: Cytochrome P450 family 2 subfamily D member 6 (CYP2D6) small molecule antagonists: luciferase biochemical (cell-free) qHTS assay (AID 1645840; active = well fitted curve in the direction sought with a large enough effect in the repeat runs; an effect the other way counts as inactive or inconclusive; also: nearly all actives have a fitted effect of over 55% in size; also: potency is read from the fitted curve at half-maximal effect)
Outline: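 P450-Glo CYP2D6 system: proluciferin substrate converted by enzyme to luciferin, read by luminescence proportional to activity. Enzyme-substrate mix with compound 10 min at room temperature, then NADPH regeneration 1 h before detection reagent.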

[6] = biological target: Cytochrome P450 2C9 (Homo sapiens) (UniProt P11712); assay: Cytochrome P450 family 2 subfamily C member 9 (CYP2C9) small molecule antagonists: luciferase biochemical (cell-free) qHTS assay (AID 1645842; active = well fitted curve in the direction sought with a large enough effect in the repeat runs; an effect the other way counts as inactive or inconclusive; also: nearly all actives have a fitted effect of over 55% in size; also: potency is read from the fitted curve at half-maximal effect)
Outline: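 P450-Glo CYP2C9 system: proluciferin substrate with enzyme in mix containing 0.4% BSA, 10 min at room temperature, then NADPH regeneration solution added and incubated 1 h at 37C. Detection reagent stopped reaction; luminescence read after 20 min as RLU.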

[7] = Cytotoxicity counterscreen for inhibitors of SARS-CoV-2 cell entry (AID 1645845; calls by dose curve; also: nearly all actives have a fitted effect of over 50% in size)
Outline: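 After a 15 min room-temperature ATPLite 1step step, luminescence reflected ATP remaining in HEK293-ACE2 cells exposed to compound for 1 h plus 48 h at 37 C, with percent activity set by cell and no-cell controls.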

[8] = Primary qHTS to identify inhibitors of SARS-CoV-2 cell entry (AID 1645846; calls by dose curve; also: nearly all actives have a fitted effect of over 45% in size); conditions: activity change, negative = inhibition: at 57.1 µM (top of the series) unless noted
Outline: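 HEK293 cells stably expressing human ACE2, pre-treated 1 h with compound, then infected with MLV particles pseudotyped with Wuhan-Hu-1 spike (C-terminal 19-aa truncation). Luciferase luminescence after 48 h at 37 °C, normalised to spike PP and bald PP.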

[9] = Primary qHTS for inhibitors of nuclear receptor binding SET domain protein 2 (NSD2) in an isogenic RCH-ACV NSD2 p.E1099K mutant (9B) (AID 1645876); also: nearly all actives have a fitted effect of over 70% in size
[10] = Primary qHTS for inhibitors of nuclear receptor binding SET domain protein 2 (NSD2) in an RCH-ACV wild type WT cells (2C) (AID 1645877); also: nearly all actives have a fitted effect of over 70% in size; also: potency is read from the fitted curve at half-maximal effect
[11] = biological target: Calcium and integrin-binding protein 1 (Homo sapiens) (UniProt Q99828); assay: Validation qHTS for Identification of Calcium Integrin Binding protein 1 (CIB1) Competitor (AID 1508618)
Outline: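 Displacement of FITC-alphaIIb peptide (100 nM) from CIB1-GST (1 uM) is monitored by polarization in quantitative HTS format; buffer carries 5 mM CaCl2 and 125 mM NaCl at pH 7.4, incubations are at room temperature.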

Papain (Carica papaya) = Papain (Carica papaya) (UniProt P00784); assay: Primary qHTS assay for inhibitors of the protease papain (AID 1645873);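 also: papain turnover of Z-FR-AMC read as the AMC fluorescence gain over 10 min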
Chain of Papain (Carica papaya) (P00784 whole entry, looked up): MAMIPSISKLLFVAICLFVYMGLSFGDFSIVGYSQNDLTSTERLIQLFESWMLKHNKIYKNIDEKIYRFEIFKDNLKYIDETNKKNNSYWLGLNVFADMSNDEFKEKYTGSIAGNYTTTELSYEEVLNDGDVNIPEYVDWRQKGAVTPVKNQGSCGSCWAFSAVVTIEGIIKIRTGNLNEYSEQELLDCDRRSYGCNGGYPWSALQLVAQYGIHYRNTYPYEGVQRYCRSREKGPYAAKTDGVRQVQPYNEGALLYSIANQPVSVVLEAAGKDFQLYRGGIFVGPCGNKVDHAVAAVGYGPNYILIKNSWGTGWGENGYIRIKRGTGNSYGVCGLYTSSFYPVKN

Chain of Cytochrome P450 2C9 (Homo sapiens) (P11712 whole entry, looked up): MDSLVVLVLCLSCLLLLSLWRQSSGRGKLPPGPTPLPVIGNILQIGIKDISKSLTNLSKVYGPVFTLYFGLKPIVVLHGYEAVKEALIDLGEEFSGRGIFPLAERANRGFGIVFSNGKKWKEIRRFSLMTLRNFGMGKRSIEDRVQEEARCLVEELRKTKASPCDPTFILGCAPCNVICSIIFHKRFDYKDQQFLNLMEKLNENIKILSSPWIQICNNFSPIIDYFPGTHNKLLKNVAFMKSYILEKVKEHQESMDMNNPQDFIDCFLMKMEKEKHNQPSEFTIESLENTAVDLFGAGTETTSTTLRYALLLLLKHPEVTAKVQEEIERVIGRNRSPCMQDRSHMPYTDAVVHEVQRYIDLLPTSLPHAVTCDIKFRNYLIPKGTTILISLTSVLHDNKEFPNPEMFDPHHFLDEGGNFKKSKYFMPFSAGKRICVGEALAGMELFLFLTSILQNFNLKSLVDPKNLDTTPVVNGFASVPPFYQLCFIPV
Chain of Calcium and integrin-binding protein 1 (Homo sapiens) (Q99828 whole entry, looked up): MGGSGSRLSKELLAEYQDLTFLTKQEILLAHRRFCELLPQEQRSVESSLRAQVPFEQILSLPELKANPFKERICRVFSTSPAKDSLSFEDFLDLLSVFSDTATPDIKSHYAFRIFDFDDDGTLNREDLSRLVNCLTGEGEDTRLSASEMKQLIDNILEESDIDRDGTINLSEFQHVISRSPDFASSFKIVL
Chain of Cytochrome P450 2D6 (Homo sapiens) (P10635 whole entry, looked up): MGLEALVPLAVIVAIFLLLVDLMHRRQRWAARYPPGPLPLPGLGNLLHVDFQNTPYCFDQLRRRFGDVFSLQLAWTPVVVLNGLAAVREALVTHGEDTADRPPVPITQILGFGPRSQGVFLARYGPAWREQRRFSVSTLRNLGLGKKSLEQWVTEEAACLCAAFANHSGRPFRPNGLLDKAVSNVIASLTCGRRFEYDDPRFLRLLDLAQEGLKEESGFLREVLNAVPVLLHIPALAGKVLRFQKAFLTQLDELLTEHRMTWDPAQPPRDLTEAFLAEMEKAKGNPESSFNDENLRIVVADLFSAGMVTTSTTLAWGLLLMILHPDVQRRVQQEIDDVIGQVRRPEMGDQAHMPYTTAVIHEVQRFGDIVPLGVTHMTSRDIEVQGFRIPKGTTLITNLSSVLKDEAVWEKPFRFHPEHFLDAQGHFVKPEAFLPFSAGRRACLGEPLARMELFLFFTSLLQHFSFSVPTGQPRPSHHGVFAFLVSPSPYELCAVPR

| Compound | outcome [1] | Potency [2] | outcome [3] | outcome [4] | Potency [5] | Potency [6] | Potency [7] | Potency [8] | Potency [9] | Potency [10] | outcome [11] | outcome (Papain (Carica papaya)) | activity change, negative = inhibition [8] |
| --- | --- | --- | --- | --- | --- | --- | --- | --- | --- | --- | --- | --- | --- |
| CN(C)C(=O)Oc1cc(OC(=O)N(C)C)cc(C(O)CNC(C)(C)C)c1 (stereo not given) | inactive | inactive | inactive | inactive | 8.71 µM (active) | inactive | inactive | inactive | inactive | inactive |  |  |  |
| O=C(NC(=O)c1c(F)cccc1F)Nc1cc(Cl)c(OC(F)(F)C(F)C(F)(F)F)cc1Cl (stereo not given) | inactive | inactive | inactive | inactive | inactive | 19.5 µM (active) | inactive |  |  |  |  |  |  |
| NC(=O)CN1CCCC1=O | inactive | inactive | inactive | inactive | inactive | inactive | inactive | inactive | inactive | inactive | inactive | inactive |  |
| C[C@@H]1CN(C2CCC(C#N)(c3ccc(F)cc3)CC2)CC[C@]1(C(=O)O)c1ccccc1 (stereo not given in full) | inactive | inactive | inactive | inactive | 0.049 µM (active) | inactive | inactive |  | inactive | inactive |  |  | -31.8% |
| COc1cc(CC#N)cc(OC)c1OC | inactive | inactive | inactive | inactive | inactive | inactive |  |  | inactive | inactive |  |  |  |
| C[C@]12CC[C@H]3[C@@H](CCC4=CC(=O)CC[C@@H]43)[C@@H]1CC[C@@H]2O | inactive | inactive | inactive | inactive | inactive | inactive |  |  |  | inactive |  |  |  |
| C[C@H]1C(=O)O[C@@H]2CCN3CC=C(COC(=O)[C@](C)(O)[C@]1(C)O)[C@H]23 | inactive | inactive | inactive | inactive | inactive | inactive |  |  |  | 23.7 µM (active) |  |  |  |
| CCOC(=O)C(c1c(O)c2ccccc2oc1=O)c1c(O)c2ccccc2oc1=O | inactive | inactive | inactive | inactive | inactive | 3.09 µM (active) |  |  | inactive | inactive |  |  |  |
| OC(O)C(Cl)(Cl)Cl | inactive | inactive | inactive | inactive | inactive | inactive |  |  | inactive | inactive |  |  |  |
| CCCOC(=O)Cc1ccc(OCC(=O)N(CC)CC)c(OC)c1 | inactive | inactive | inactive | inactive | inactive | inactive |  |  | inactive | inactive |  |  |  |
| C[N+](C)(C)CCOC(=O)C(O)(c1ccccc1)c1ccccc1 | inactive | inactive | inactive | inactive | 15.5 µM (active) | inactive |  |  | inactive | inactive |  |  |  |
| CCOC(=O)NC(O)C(Cl)(Cl)Cl (stereo not given) | inactive | inactive | inactive | inactive | inactive | inactive |  |  | inactive | inactive |  |  |  |
| C[C@]12CC[C@H]3[C@@H](CC=C4C[C@@H](O)CC[C@@]43C)[C@@H]1CC[C@@H]2O | inactive | inactive | inactive | inactive | inactive | inactive |  |  | inactive | inactive |  |  |  |
| O=c1[nH]c2cc(Cl)ccc2n1C1CCNCC1 | inactive | inactive | inactive | inactive | 19.5 µM (active) | inactive |  |  | inactive | inactive |  |  |  |
| CCOC(=O)NC(C)(C)Cc1ccc(Cl)cc1 | inactive | inactive | inactive | inactive | inactive | 15.5 µM (active) |  |  | inactive | inactive |  |  |  |
| COc1cc(N)c(Cl)cc1C(=O)NC1CN2CCC1CC2 (stereo not given) | inactive | inactive | inactive | inactive | 15.5 µM (active) | inactive |  |  | inactive | inactive |  |  |  |
| CC(C)[N+](C)(CCC(C(N)=O)(c1ccccc1)c1ccccc1)C(C)C | inactive | inactive | inactive | inactive | 1.95 µM (active) |  | inactive |  | inactive | inactive |  |  | -0.507% |
| CC(C)C(Br)C(=O)NC(N)=O (stereo not given) | inactive | inactive | inactive | inactive | inactive | inactive | inactive |  | inactive | inactive |  |  |  |
| COCC(=O)N(c1c(C)cccc1C)C(C)C(=O)OC (stereo not given) | inactive | inactive | inactive | inactive | inactive | inactive |  |  | inactive | inactive |  |  |  |
| CCNc1nc(Cl)nc(NCC)n1 | inactive | inactive | inactive | inactive | inactive | inactive |  |  | inactive | inactive |  |  |  |
| COc1ccc(OC)c(CC(C)N)c1 (stereo not given) | inactive | inactive | inactive | inactive | 6.05 µM (active) | inactive |  |  | inactive | inactive |  |  |  |
| CN1C[C@@H](NS(=O)(=O)N(C)C)C[C@@H]2c3cccc4c3c(cn4C)C[C@H]21 | inactive | inactive | inactive | inactive | 2.19 µM (active) | inactive |  |  | inactive | inactive |  |  |  |
| ClC1=C(Cl)C2(Cl)C(CBr)CC1(Cl)C2(Cl)Cl (stereo not given) | inactive | inactive | inactive | inactive | inactive | inactive |  |  | inactive | inactive |  |  |  |
| Cc1nnc2n1-c1sc(CCC(=O)N3CCOCC3)cc1C(c1ccccc1Cl)=NC2 | inactive | inactive | inactive | inactive | inactive | inactive | inactive |  | inactive | inactive |  |  |  |
